Compounds with a hit are over-represented: about 9.2% of the library has one in this group of screens.
NPC1 prom act – activators of NPC1 promoter; Huh7 NPC1 promoter luciferase reporter, 24 h; hit rate 2.4% among 320,000; AID 485313; Potency, µM (highest dose often 9.22 µM), without a hit: at the highest dose activation, most hits filed as activators; note: % of control where 0% means no effect; nearly all actives have a fitted effect of over 60% in size
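Readout is luciferase luminescence, reflecting NPC1 promoter activation in stably transfected Huh7 cells after 24 h compound exposure at 37 °C in reduced-serum medium with 10% FBS.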
ELG1 genotoxic – genotoxicity induction in ELG1-luciferase HEK293T cells | HEK293T ELG1-luciferase reporter, luminescence, 16 h | AID 504466 | hit rate 1.3% among 330,000 | Potency, µM (top dose mostly 46 µM), for the others: at the highest dose activity change, positive = activation, usual class: activators; note: % of control where 0% means no effect; nearly all actives have a fitted effect of over 60% in size
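Quantitative HTS format in 1536-well plates. HEK293T ELG1-luciferase reporter cells receive test compound and are incubated 16 hr at 37 °C, 5% CO2; ONE-Glo added, 30 min room temperature, then luminescence read.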
FLuc modulator – counter-screen for miR-21 project: firefly luciferase inhibitors or activators; P08659; purified FLuc, Km substrates, luminescence inhibition; hit rate 6.9% among 360,000; AID 588342; Potency, µM (doses to about 57.5 µM), for the others: top-dose activity change, negative = inhibition, usual class: inhibitors;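 note: plate controls were vehicle for no effect and reference inhibitor for full effect; nearly all actives have a fitted effect of over 55% in size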
Target sequence (P08659 whole entry, looked up): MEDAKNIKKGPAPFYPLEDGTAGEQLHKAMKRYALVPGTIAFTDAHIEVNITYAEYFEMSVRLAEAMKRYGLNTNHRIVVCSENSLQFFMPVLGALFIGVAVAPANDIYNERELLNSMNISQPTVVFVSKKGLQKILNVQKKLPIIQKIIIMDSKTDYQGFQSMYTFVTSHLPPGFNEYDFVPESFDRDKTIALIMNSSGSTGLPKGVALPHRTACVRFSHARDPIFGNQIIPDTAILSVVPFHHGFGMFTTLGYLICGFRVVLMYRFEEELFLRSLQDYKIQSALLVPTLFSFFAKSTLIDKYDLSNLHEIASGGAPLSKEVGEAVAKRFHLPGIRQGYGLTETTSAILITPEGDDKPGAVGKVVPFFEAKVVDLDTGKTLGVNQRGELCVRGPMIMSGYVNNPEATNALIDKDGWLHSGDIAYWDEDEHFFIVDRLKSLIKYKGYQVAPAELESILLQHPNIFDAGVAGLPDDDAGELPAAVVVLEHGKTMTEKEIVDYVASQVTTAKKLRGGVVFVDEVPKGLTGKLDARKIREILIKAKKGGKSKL
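Purified P. pyralis luciferase, 10 nM final, with Km-level 10 uM D-luciferin and 10 uM ATP in 50 mM Tris acetate pH 7.5, 10 mM Mg acetate, 0.01% Tween-20, 0.05% BSA; 6-point qHTS titration about 60 µM downward; luminescence read.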
Rab9 promoter act – activates the Rab9 promoter; Huh7 Rab9 promoter-luciferase reporter, luminescence, 24 h; Potency, µM (highest dose often 9.22 µM), without a hit: at the top dose activation, negative = inhibition, actives largely listed as activators; hit rate 2.8% among 320,000; note: % of control where 0% means no effect; nearly all actives have a fitted effect of over 60% in size
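Using Huh7 cells stably transfected with Rab9 promoter–luciferase, compounds were incubated 24 h at 37 °C, 5% CO2; luciferase luminescence was read 10 min after reagent addition.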
SMN2 splice up – increases expression of the SMN2 splice variant; hit rate 2.8% among 210,000; Potency, µM (top dose mostly 46.1 µM), for the others: top-dose activity change, positive = activation, hits mostly activators; AID 1458; HEK293 SMN2-luciferase splicing reporter, luminescence, 30-36 h; note: % of control where 0% means no effect; nearly all actives have a fitted effect of over 55% in size
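qHTS luciferase splicing reporter: luminescence rises when SMN2 exon 7 is included in transfected HEK293 cells. Compound exposure lasted 30-36 h at 37C, with 4.5 mM final sodium butyrate as control, followed by a ONE-Glo read.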
ELG1 DNA repair – ELG1-dependent DNA repair inhibition; HEK293T ELG1-luciferase reporter, luminescence, 16 h; DNA damage induced by 5-fluorouridine; Potency, µM (series often up to 46.1 µM), for inactives: top-dose activity change, negative = inhibition, usual class: inhibitors; hit rate 2.3% among 330,000; AID 504467; note: % is set by controls: 0 for no effect and ±100 for the full control effect; nearly all actives have a fitted effect of over 55% in size
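DMSO vehicle served as the neutral condition. Each well held 2,000 cells given 5-fluorouridine plus compound; after 16 hr at 37 °C/5% CO2, ONE-Glo was added and luciferase measured 30 min later.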
Numbers without * were called inactive; ? = inconclusive; · = no result shown; [ ] = remark or other dose. Calls come from the whole dose curve; as a rule, active = well fitted curve in the direction sought with a large enough effect; inconclusive = small, poorly fitted or top-dose-only effect, or another doubt; inactive = no such curve, though single readings can be large; an effect the other way counts as inactive or inconclusive. Potency is the fitted concentration of half-maximal effect.

SMILES	NPC1 prom act	ELG1 genotoxic	FLuc modulator	Rab9 promoter act	SMN2 splice up	ELG1 DNA repair
O=C(Nc1ccn(-c2ccccc2)n1)c1ccc(Cl)cc1	13.2%	10.4%	13.5µM*	15.6%	7.3%[1.84 µM]	?
O=C(O)c1ccccc1C(=O)OCCCc1ccncc1	-2.9%	4.0%	1.5%	-5.2%	·	10.8%
CN1CCc2c(sc(NC(=O)Cc3ccccc3)c2C(N)=O)C1	1.0%	5.2%	4.9%	6.0%	·	6.7%
Cc1cc(N/N=C/c2ccc(O)cc2O)c2ccccc2n1	8.9%	4.9%	1.2%	0.1%	·	26.9%
O=C1C2=C(Nc3cc([N+](=O)[O-])ccc3N2)O[C@@H]1c1c[nH]c2ccc(COc3ccccc3)cc12	·	·	·	·	-4.4%[9.22 µM]	·
CC(C)OC(=O)COc1ccc(-c2ccccc2)cc1	-0.2%	-4.5%	12µM*	2.5%	6.5%	11.2%
COc1ccc(S(=O)(=O)Nc2cc(Sc3ncn[nH]3)c(O)c3ccccc23)cc1	0.3%	-35.1%	?	-5.0%	-95.0%	23.1µM*
O=C(OCCN1CCOCC1)c1ccc(O)cc1	1.1%	-0.8%	-4.8%	8.3%	·	-15.7%
Oc1cc(Nc2cccnc2)cc2cccnc12	-33.4%	3.9%	-0.4%	-33.6%	·	?
CN1CCN(c2ccc(NC(=O)c3ccc([N+](=O)[O-])o3)cc2Cl)CC1	?	?	9.53µM*	?	·	?
CC(C)c1cccc2cc3c(nc12)-c1cccc(=O)n1C3	·	·	·	·	2.3%	·
CCc1nc2ccc(Cc3ccc4nc(CC)[nH]c4c3)cc2[nH]1	-1.5%	-0.2%	12µM*	9.7%	·	-24.5%
N#Cc1c(-c2ccccc2)c(C#N)c2nc3ccccc3n2c1N	-2.6%	0.9%	2.8%	-9.1%	-12.2%	-14.7%
COc1ccc(CNC(=O)c2ccc(C(C)(C)C)cc2)cc1	3.16µM*	?	3.01µM*	2.82µM*	·	?
CC(=O)c1sc(NC(=O)c2cnc(Cl)c(Cl)c2)nc1C	3.2%	?	?	-4.4%	·	?
COc1cc(Cl)ccc1OCc1cc(C(=O)NCc2cc(C(C)C)no2)no1	?	?	9.53µM*	1.26µM*	·	?
Cc1cc(Cl)n2c(nc3ccccc32)c1C#N	-18.9%	?	-4.2%	-9.6%	-107.1%	20.6µM*
Cc1nc(C)c(-c2csc(Nc3ccc(S(N)(=O)=O)cc3)n2)s1	-7.9%	3.4%	-3.9%	-1.6%	·	?
Fc1cc(F)cc(NC(=S)N2CCC(c3ccccc3)C2)c1 (configuration not stated)	?	?	?	3.55µM*	12.6µM*	?
Cc1ccc2nc(NC(=O)CCNS(=O)(=O)c3cccs3)sc2c1	16.8%	-3.6%	12µM*	22.0%	-0.8%	?
NC(=O)CSc1nc(N)c2c3c(sc2n1)CCCCC3	19.5%	?	8.49µM*	19.5%	5.0%	?
C=CCc1ccc(OC(=O)c2ccccc2)c(OC)c1	-3.9%	1.5%	6.75µM*	-1.7%	-5.4%	-12.2%
CC(OC(=O)Cc1ccccc1F)C(=O)Nc1ccc(Cl)cn1 (configuration not stated)	1.5%	1.3%	2.7%	1.9%	·	0.5%
CCOC(=O)c1c(-c2ccc(C)s2)csc1NC(=O)c1ccco1	5.5%	1.6%	2.2%	5.5%	-25.2%	3.6%
COc1ccccc1-c1nnc(SCC(=O)Nc2ccc(N3CCOCC3)cc2)n1C	8.0%	20.9%	19µM*	14.0%	·	?
SMILES	NPC1 prom act	ELG1 genotoxic	FLuc modulator	Rab9 promoter act	SMN2 splice up	ELG1 DNA repair
COC1=C(Nc2ccc(OC)cc2)C(=O)c2ccccc2C1=O	27.9%	3.6%	19µM*	?	?	28.0%
Cc1cc2ncn(C(=O)c3cc(-c4ccccc4)nc4ccccc34)c2cc1C	-0.1%	0.7%	?	0.8%	-0.1%	1.0%
CCC1CN(C(=O)N2CCC(C(=O)NCCc3ccc(C)cc3)CC2)c2ccccc2O1 (configuration not stated)	·	·	1.2%	·	·	·
CCN(CC)S(=O)(=O)c1nnc(NC(=O)c2ccc(C(C)C)cc2)s1	·	·	9.53µM*	·	·	·
CC(/C=N/NC(=O)c1cnccn1)=C\c1ccco1	?	?	12µM*	?	·	?
COc1ccc(C(=O)SC2=NCCS2)cc1OC	0.0%	-1.4%	1.0%	2.3%	·	11.1%
O=C(NC(Cc1c[nH]c2ccccc12)C(=O)NCc1ccc(F)cc1)OCc1ccccc1 (configuration not stated)	-1.0%	-6.3%	?	2.4%	9.9%	-24.2%
Cc1ccc(S(=O)(=O)Nc2nc(-c3ccc(F)cc3)cs2)cc1	-4.4%	-0.3%	-17.4%	0.8%	·	7.1%
Nc1ccc(C(=O)OCCCc2nc3cc4ccccc4cc3[nH]2)cc1	1.3%	-1.5%	15.1µM*	18.6%	·	?
CCOc1ccc2nc(N3CCCC(C(=O)NCCCN4CCOCC4)C3)sc2c1 (configuration not stated)	21.5%	?	13.5µM*	29.6%	12.6µM*	?
O=C(/C=C\c1ccc(-c2ccccc2)o1)c1ccccc1	?	?	6.01µM*	?	?	?
COc1ccc(NC(=O)c2cccs2)cc1OC	19.8%	23.1µM*	?	24.3%	·	?
O=c1c2c(nc3cc(-c4ccc(Br)cc4)[nH]n13)CCCC2	-3.3%	-2.7%	7.3%	-1.8%	·	-12.9%
O=S(=O)(Nc1ccc(O)c2ccccc12)c1ccc(Br)cc1	-4.9%	-27.2%	-9.2%	0.1%	·	23.1µM*
CC(C)(C)C(=O)Nc1ccc(-c2cc3cc(Cl)ccc3o2)cc1	?	?	0.19µM*	0.316µM*	·	?
CCOc1ccc(N2CC(C(=O)NCCc3ccccc3)CC2=O)cc1 (configuration not stated)	0.0%	-3.4%	1.2%	-5.4%	·	-0.8%
CCOc1cccc(C(=O)Nc2ccc(NC(=O)c3ccccc3)c(C)c2)c1	0.1%	-3.3%	13.5µM*	1.8%	·	-22.1%
COc1ccc(S(=O)(=O)Nc2cc(SCC(=O)O)c(O)c3ccccc23)cc1	-26.8%	-31.1%	?	-31.9%	·	16.4µM*
CCCCOc1ccc(-c2nc(=S)[nH][nH]2)cc1	25.5%	29.5%	?	?	10µM*	?
O=C(CCl)Nc1cccc(S(=O)(=O)NC2=NCCC2)c1	-13.2%	-15.1%	-0.1%	-14.3%	·	?
Cc1cc(NC(=O)COC(=O)C2CC2)ccc1Br	-5.2%	1.8%	8.49µM*	-2.7%	·	21.5%
CCCCNC(=O)C1CC(c2cccc([N+](=O)[O-])c2)=NO1 (configuration not stated)	2.82µM*	?	10.7µM*	2.82µM*	?	?
O=S(=O)(NC1=NCCC1)c1ccc(F)cc1F	-3.4%	-0.7%	1.9%	4.0%	2.3%	-0.2%
O=C(Nc1cccs1)Nc1cccnc1Cl	0.5%	-3.4%	?	-39.5%	·	?
